Source: PubChem (National Center for Advancing Translational Sciences (NCATS))
SW480 rerep: A quantitative high throughput screen for small molecules that induce DNA re-replication in SW480 colon adenocarcinoma cells | SW480 DNA re-replication, Hoechst DNA content imaging, 48 h | Potency, µM (top dose mostly 46.1 µM), for inactives: at the top dose re-replication activation, most hits filed as activators | 340,000 compounds, 1.8% hits | AID 624297, 2012; note: % of control where 0% means no effect; nearly all actives have a fitted effect of over 55% in size
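Hoechst fluorescence of nuclei (405 nm excitation, 500-530 nm emission) measured by plate-scanning imager after 48 hr compound exposure at 37 C; re-replication scored as increased number of nuclei with elevated intensity.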
KB-3-1 tox: qHTS assay for MDR1-selective chemotherapeutics: Primary screen using the parental adenocarcinoma cell KB-3-1; Potency, µM (doses to about 46.1 µM), usual class: cytotoxic; 400,000 compounds, 1.4% hits; AID 1347075, 2019; KB-3-1 viability, CellTiter-Glo ATP luminescence, 72 h; note: % is set by controls: 0 for no effect and ±100 for the full control effect; nearly all actives have a fitted effect of over 60% in size
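KB-3-1 parental drug-naive adenocarcinoma cells in DMEM/10% FBS, incubated 72 h at 37 C with pin-transferred compounds across a concentration series. Viability by CellTiter-Glo luminescence; concentration-response curves fitted after normalization.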
RORg inh: qHTS for inhibitors of ROR gamma transcriptional activity. Potency, µM (series often up to 53.6 µM), for the others: top-dose activity change, negative = inhibition, actives largely listed as inhibitors. 310,000 compounds, 5.4% hits. AID 2551, 2010. Nuclear receptor ROR-gamma (Mus musculus), P51450. Drosophila S2 Gal4-RORgamma UAS-luciferase reporter, 20 h; note: % is set by controls: 0 for no effect and ±100 for the full control effect; nearly all actives have a fitted effect of over 60% in size
Target sequence (P51450 whole entry, looked up, the tested form may be a part): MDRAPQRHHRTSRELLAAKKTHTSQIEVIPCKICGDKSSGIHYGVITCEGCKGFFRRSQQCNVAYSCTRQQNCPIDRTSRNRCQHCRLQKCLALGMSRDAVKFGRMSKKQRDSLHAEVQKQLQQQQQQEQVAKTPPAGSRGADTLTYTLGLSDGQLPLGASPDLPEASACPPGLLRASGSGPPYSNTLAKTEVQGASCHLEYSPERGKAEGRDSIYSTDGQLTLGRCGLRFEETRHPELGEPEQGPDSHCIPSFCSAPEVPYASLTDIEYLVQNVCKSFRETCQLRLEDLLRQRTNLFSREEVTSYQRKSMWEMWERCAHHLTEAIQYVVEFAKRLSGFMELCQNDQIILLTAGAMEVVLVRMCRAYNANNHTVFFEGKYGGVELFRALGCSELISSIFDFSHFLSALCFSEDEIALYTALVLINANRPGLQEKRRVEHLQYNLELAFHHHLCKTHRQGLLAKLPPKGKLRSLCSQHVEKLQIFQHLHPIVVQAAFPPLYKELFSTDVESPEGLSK
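Stable Schneider cell line, Gal4 DNA-binding domain fused to ROR gamma, UAS-luciferase. Cmpd 1 hr RT → CuSO4 700 uM final → 20 hr RT → luciferase reagent 10 min → luminescence.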
VP16 counter: VP16 counterscreen qHTS for inhibitors of ROR gamma transcriptional activity. Drosophila S2 Gal4-VP16 UAS-luciferase, luminescence, 20 h. Potency, µM (top dose mostly 53.6 µM), for inactives: at the highest dose activity, negative = inhibition, usual class: inhibitors. 310,000 compounds, 3.5% hits;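 note: Gal4-VP16 expression switched on by copper sulfate through the metallothionein promoter; % is set by controls: 0 for no effect and ±100 for the full control effect; nearly all actives have a fitted effect of over 50% in size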
MCF10A rerep: A quantitative high throughput screen for small molecules that induce DNA re-replication in MCF 10a normal breast cells; MCF 10A DNA re-replication, Hoechst nuclear intensity, 48 h; Potency, µM (highest dose often 46.1 µM), without a hit: at the highest dose activity, positive = re-replication, usual class: activators; 350,000 compounds, 2.9% hits; note: % of control where 0% means no effect; nearly all actives have a fitted effect of over 50% in size
KB-V1 MDR tox: qHTS assay for MDR1-selective chemotherapeutics: Primary screen using the drug-selected MDR subline cells KB-V1 | KB-V1 MDR cells viability, CellTiter-Glo, 72 h | AID 1347076, 2019 | 400,000 compounds, 3.4% hits | Potency, µM (titrated, usually from 46.1 µM), most hits filed as cytotoxic; note: % is set by controls: 0 for no effect and ±100 for the full control effect; nearly all actives have a fitted effect of over 60% in size
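Potencies derive from concentration-effect curves fitted to normalized luminescence (CellTiter-Glo) of KB-V1 cells treated for 72 h at 37 degrees C in phenol-red-free DMEM containing 10% FBS.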
Active calls of the source: *; i = inactive; ? = inconclusive; · = not tested or not shown; [ ] = dose if it differs, or a comment. This is a sample that favours compounds with a hit; in the whole collection about 10% have one here. Calls come from the whole dose curve; as a rule, active = well fitted curve in the direction sought with a large enough effect; inconclusive = small, poorly fitted or top-dose-only effect, or another doubt; inactive = no such curve, though single readings can be large; an effect the other way counts as inactive or inconclusive. Potency is the fitted concentration of half-maximal effect.

SMILES	SW480 rerep	KB-3-1 tox	RORg inh	VP16 counter	MCF10A rerep	KB-V1 MDR tox
COc1ccc(O)c(-c2c(-c3ccc(Cl)cc3)n[nH]c2C)c1	?	i	?	-18%	11%	i
O=C(COc1ccc([N+](=O)[O-])cc1)NNC(=S)NC(=O)c1ccc(Br)cc1	2%	i	3.2µM*	?	16%	i
Cc1ccc(C(=O)/C=C2/NC(=O)CS2)cc1	-6%	i	?	?	0%	i
CC(C)c1ccc(S(=O)(=O)N2CCN(C(=O)C3CCCCC3)CC2)cc1	?	i	44%	-8%	3%	i
Cc1ccc(S(=O)(=O)N2[C@@H](c3cccc(Cl)c3)C(C(=O)OC(C)(C)C)=CC[C@H]2c2ccc(C(C)C)cc2)cc1	·	i	·	·	·	i
Cc1cccc(C)c1NC(=S)N(C)CCc1ccccn1	-2%	i	-15%	0%	-1%	i
CCn1c(COc2cccc(C)c2)nnc1SCC(=O)CC(=O)Nc1ccccc1OC	10%	i	10µM*	?	7%	i
Cc1cc(-c2ccc(C)c(S(=O)(=O)N3CCC(C)CC3)c2)on1	·	i	·	·	·	?
c1ccc2nc3c(nc2c1)c1ccccc1n3CCN1CCOCC1	?	i	-9%	-5%	18µM*	?
COCCCNC(=O)N1CCN(c2nnc(C)c3c(C)n(-c4ccc(Cl)cc4)nc23)CC1	·	i	·	·	·	i
Cc1cccc(Cc2c(C)[nH]c(=O)c(C#N)c2C)c1	-51%	i	-31%	11%	?	i
COc1ccc(-n2cnc3cc(NCc4ccccn4)ccc32)cc1	6%	i	-11%	3%	?	?
CCOc1ccc2nc(NC(=O)C(NS(=O)(=O)c3cccc4nsnc34)C(C)C)sc2c1 (centres undefined)	-4%	i	16µM*	?	2%	i
CCOC(=O)C1=CCC(c2cccn2C(=O)OC(C)(C)C)N(S(=O)(=O)c2ccc(C)cc2)C1 (centres undefined)	·	i	·	·	·	i
COC(=O)/C=C\CCc1coc(/C=C\CNC(=O)OC)n1	·	·	-2%[10 µM]	5%[10 µM]	·	·
COC(=O)CSC1=C(C#N)C(c2ccc(C)o2)CC(=O)N1 (centres undefined)	5.8µM*	18µM*	11%	-5%	?	?
CN(C)/C=N/c1nc2ncc(-c3ccc(Cl)cc3)c(/N=C/N(C)C)n2n1	-3%	?	26%	3%	1%	6.5µM*
CC(=O)Nc1ccc(S(=O)(=O)NNC(=S)NCc2ccco2)cc1	5%	·	11µM*	-28%	?	·
COCCNc1nc(C)nc2c1nc(-c1ccccc1)n2C1CCN(Cc2ccccc2)C1 (centres undefined)	·	·	-10%	10%	·	·
CCOC(=O)c1oc2ccccc2c1NC(=O)c1ccccc1OC	?	i	27%	-3%	?	?
COc1ccc(CCN(C)CCCN2CCc3cc(OC)c(OC)cc3CC2=O)cc1OC	-2%	·	0%	0%	-1%	·
COc1ccc([N+](=O)[O-])cc1NC(=O)C(C)N(C)Cc1cccc(OC)c1OC (centres undefined)	17%	i	26%	?	30%	8.2µM*
CCOC(=O)CN(C)C(=O)C1CC(CO[Si](C)(C)C(C)(C)C)=CN1C(=O)OC(C)(C)C (centres undefined)	·	·	16%	9%	·	·
CC(CC(=O)NC(C)c1ccc2c(c1)OCCO2)c1ccccc1 (centres undefined)	-44%	i	26%	3%	5%	26µM*
COc1ccc(CCN(Cc2ccccn2)C(=S)Nc2cccc(SC)c2)cc1OC	0%	i	10µM*	-2%[10 µM]	17%	i
SMILES	SW480 rerep	KB-3-1 tox	RORg inh	VP16 counter	MCF10A rerep	KB-V1 MDR tox
COCCNC(=O)c1cnn2c(C(F)(F)F)cc(-c3ccc4c(c3)OCO4)nc12	-1%	i	-14%	-2%	?	2.1µM*
Cc1nn(Cc2n[nH]c(=S)n2Cc2ccccc2)c(C)c1Cl	2%	i	5.6µM*	20µM*	14%	i
C/C(=N\NC(=S)NCc1ccccc1)c1ccc2ccccc2c1OC(F)F	-33%	i	2.2µM*	2.2µM*	?	?
Cc1ccc(/C=C/C(=O)Nc2nc3ccccc3[nH]2)cc1	2%	i	5.6µM*	?	15%	i
CCOc1ccc(C(=O)N(CN2CCCC2=O)c2ccccc2)cc1	3%	i	?	3%	2%	i
CSc1nnc(-c2ccccc2)o1	-3%	i	-11%	0%	-1%	i
O=C(N/N=C/c1ccccc1)c1n[nH]c2c1CCCC2	?	?	?	-28%	?	?
Cc1csc(NC(=O)CSc2nc(C(C)C)nc3ccccc23)n1	26%	?	32%	-3%	18µM*	15µM*
CCOc1ccc(-c2cn3ccccc3n2)cc1	10%	?	6.3µM*	?	-3%	?
CC(=O)C[C@H](c1ccc([N+](=O)[O-])cc1)c1c(O)c2ccccc2oc1=O	-5%[20.6 µM]	·	4%[2.98 µM]	-4%[17 µM]	-1%[20.6 µM]	·
C/C(=N\NC(=O)c1ccc(Cl)c(Cl)c1)c1ccc(Br)s1	?	?	0.63µM*	0.63µM*	13%	?
CCCOC(=O)c1ccc(Oc2cn[nH]c2-c2ccc(O)cc2O)cc1	6%	?	17%	-21%	?	i
C=CCN1C(=O)C2(NNc3ccccc3O2)c2ccccc21 (centres undefined)	0%	?	-13%	-7%	?	?
CC1(C)c2[nH]c3ccccc3c2C[C@@H]2C(=O)N(Cc3ccccc3)C(=O)N21	?	i	·	·	23µM*	?
CCC1CCCCN1CCn1c(=S)[nH]c2cc(OC)c(OC)cc2c1=O (centres undefined)	-6%	i	10µM*	-14%	19%	?
CCOc1ccc(C(C)NC(=S)NCc2ccc(F)cc2)cc1 (centres undefined)	0%	i	3.5µM*	3.2µM*	-2%	?
C=C(C)CSc1nnc2[nH]c(=O)cc(N)n12	-1%[9.22 µM]	16µM*	·	·	1%	18µM*
